Source: PubChem BioAssay (NCI)
This is part of a sample that, as a whole, favours compounds with a hit. Of some 79,000 tested, about 15% had one in any assay. Rule as the data show it: active = growth inhibition above about 70%; inactive = the rest.

How the values were obtained:
[1] = NCI Yeast Anticancer Drug Screen. Data for the rad50 strain (AID 155);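 also: 0% = growth of vehicle-only cultures of the same strain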; conditions: S. cerevisiae rad50 strain growth inhibition; at 50.0 µM; hits give high values
How it was run: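 Growth of the mutant yeast was measured after compound exposure and referenced to vehicle-treated cultures.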

[2] = NCI Yeast Anticancer Drug Screen. Data for the mec2-1 strain (AID 157); conditions: S. cerevisiae mec2-1 strain, at 50.0 µM, hits give high values
How it was run: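 Strain: mec2-1 (DNA repair/cell cycle alteration). Compound exposure, then growth measured; inhibition expressed relative to vehicle.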

[3] = NCI Yeast Anticancer Drug Screen. Data for the sgs1 mgt1 strain (AID 161);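 also: 0% = growth of cultures given vehicle only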; conditions: S. cerevisiae sgs1 mgt1 strain, at 50.0 µM, hits give high values
How it was run: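 Mutant yeast exposed to compound; growth scored against vehicle-only wells.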

[4] = NCI Yeast Anticancer Drug Screen. Data for the cln2 rad14 strain (AID 165);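 also: 0% = growth equal to vehicle treated cultures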; conditions: S. cerevisiae cln2 rad14 strain, at 50.0 µM, hits give high values
How it was run: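 Compounds are applied to the cln2 rad14 yeast strain, and growth is then compared with that of vehicle-treated cultures to give inhibition.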

[5] = NCI Yeast Anticancer Drug Screen. Data for the bub3 strain (AID 167); conditions: S. cerevisiae bub3 mutant strain, at 50.0 µM, hits give high values
How it was run: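 Whole-cell yeast assay. The mutant strain was incubated with compounds, and growth inhibition was determined by comparison with vehicle-treated cells.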

[6] = NCI Yeast Anticancer Drug Screen. Data for the mlh1 rad18 strain (AID 175); conditions: S. cerevisiae mlh1 rad18 strain growth inhibition; at 50.0 µM; hits give high values
How it was run: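 Read-out is yeast growth inhibition, calculated against vehicle-only controls. The compound was applied to a strain engineered with DNA damage repair alterations.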

Measured: growth inhibition

NC(CSS(=O)(=O)c1ccccc1)C(=O)O (configuration not stated)
inactive: [1] 4% | [2] -37.5% | [3] -0.75% | [4] 0.5% | [5] -10.6% | [6] 0.3%

Cc1ccc(S(=O)(=O)OC2CC(C(C)(C)C)CCC2c2ccccc2)cc1 (configuration not stated)
inactive: [1] -29.1% | [2] -7% | [3] -48.9% | [4] -84.2% | [5] -5.15% | [6] 5.9%

COc1ccc(C2C(Cl)C(=O)N2NC(=O)c2ccccc2O)cc1 (configuration not stated)
inactive: [1] -27.2% | [2] -17.4% | [3] -38.1% | [4] -1.45% | [5] -4.6% | [6] -34.8%

CCc1cc2c(cc1C(=O)/C=C\c1cccc3ccccc13)C(C)(C)CCC2(C)C
inactive: [1] 13.1% | [2] -5.35% | [3] 8.15% | [4] -20.1% | [5] -3.5% | [6] 15%

COc1cc(C2c3cc4c(c(OC(=O)c5ccncc5)c3CC3COC(=O)C32)OCO4)cc(OC)c1OC (configuration not stated)
inactive: [1] 1.15% | [2] -11.6% | [3] 35.8% | [4] 15.8% | [5] 5.8% | [6] -0.05%

O=c1c2c([nH]c3c1ccc1[nH]c4c(c(=O)c13)CCCC4)CCCC2
inactive: [1] -18.9% | [2] -0.75% | [3] -12.6% | [4] -13.6% | [5] -8.5% | [6] -2.3%

O=C(O)c1ccc(N=Nc2ccccc2)cc1
inactive: [1] -4.4% | [2] 14.9% | [3] 20.9% | [4] 0.3% | [5] -5.1% | [6] 2.75%

C1CCC(N(CCN(C2CCCCC2)C2CCCCC2)C2CCCCC2)CC1
inactive: [1] -38.5% | [2] -32.8% | [3] -26.7% | [4] 15.3% | [5] 5.6% | [6] -11.9%

Fc1ccc2c(c1)Nc1ccccc1S2
inactive: [1] -6.1% | [2] -1.95% | [3] 7.65% | [4] -8.85% | [5] -16% | [6] -14.6%

O=C([O-])c1ccc(C(=O)[O-])cc1.O=C([O-])c1ccc(C(=O)[O-])cc1.[Mo+2].[Mo+2]
inactive: [1] -38.6% | [2] 18.1% | [3] 2.85% | [4] 9.1% | [5] -11.8% | [6] 16.6%

O=c1cc([O-])[n+](C2OC(CO)C(O)C2O)c2sccn12 (configuration not stated)
inactive: [1] 10.2% | [2] 9.2% | [3] 16.6% | [4] -0.5% | [5] -2.55% | [6] -2.8%

O=c1[nH]cc(CNC2CCCCC2)c(=O)[nH]1
inactive: [1] 21.5% | [2] -9.35% | [3] 7.65% | [4] -0.2% | [5] 4.6% | [6] 8.2%

CCOC(=O)Nc1nc2cc(C(=O)OC)n(C)c2s1
inactive: [1] 19.4% | [2] 23.6% | [3] 25.7% | [4] 11.1% | [5] 7.4% | [6] 18.9%

CCOC(=O)CC/C(=C\NC(=O)c1ccccc1)NC(=O)c1ccccc1
inactive: [1] -9% | [2] -26.4% | [3] -21.6% | [4] 16.2% | [5] -9.55% | [6] 1.9%

C=CCOc1ccc(C2CCCCC2)cc1
inactive: [1] 42% | [2] 16.9% | [3] 20.5% | [4] 11.6% | [5] -2.75% | [6] 18.3%

CC1(C(=O)O)CCC2(C)CCC3(C)C(=CC(=O)C4C5(C)CCC(OC6OC(C(=O)O)C(O)C(O)C6OC6OC(C(=O)O)C(O)C(O)C6O)C(C)(C)C5CCC43C)C2C1 (configuration not stated)
inactive: [1] 13.6% | [2] 3.95% | [3] -2.25% | [4] 24.8% | [5] 15.8% | [6] 19.2%

COc1ccc([N+](=O)[O-])c2c(C)cc(=O)[nH]c12
inactive: [1] 32.1% | [2] 19.4% | [3] 21.9% | [4] -9.5% | [5] -23.6% | [6] 35.7%

O=C(Nc1ccc(Cl)cc1)Nc1nnc(-c2ccc(F)cc2)o1
inactive: [1] 5.5% | [2] 9.25% | [3] 7.75% | [4] -70.3% | [5] -25% | [6] 17.4%

O=[N+]([O-])c1ccccc1N=C=S
inactive: [1] 9.5% | [2] -10.3% | [3] -4.05% | [4] -36% | [5] -9.85% | [6] -17.7%

CCc1c(Sc2ccccn2)n(COCc2ccccc2)c(=O)[nH]c1=O
inactive: [1] -14.5% | [2] -4.4% | [3] -24.9% | [4] -16.4% | [5] -17.8% | [6] -16.1%

CC1(c2ccccc2)OCCCO1
inactive: [1] -11.3% | [2] -7.15% | [3] -10.8% | [4] 0.65% | [5] -2.5% | [6] -0.8%

CCN(CC)CCC(=O)N1CCc2c([nH]c3ccccc23)C1c1cccnc1 (configuration not stated)
inactive: [1] -26.9% | [2] -18.9% | [3] -3.95% | [4] -6.7% | [5] -0.1% | [6] -28.2%

CC(C)(C)c1ccc(SCC#CCOc2ccc(Cl)cc2)cc1
inactive: [1] -6.2% | [2] 4.2% | [3] -4.8% | [4] -23.6% | [5] -7.3% | [6] -20.4%

COc1ccc2c(c1)CCC1C(=O)NN=C21 (configuration not stated)
inactive: [1] 12.8% | [2] -4.1% | [3] -5.6% | [4] -43.4% | [5] -23.1% | [6] -8%

O=C1C=C(Nc2nc(O)cc(=O)[nH]2)c2ccccc2C1=O
inactive: [1] 0.75% | [2] 2.2% | [3] 1.15% | [4] -38.5% | [5] -0.4% | [6] 13.5%

CCCCCC/C=C\CCCCCCCCCC1=CC(=O)C=C(OC)C1=O
inactive: [1] -1.35% | [2] -10.2% | [3] -19% | [4] -83.8% | [5] -31.4% | [6] -11.7%

COc1ccc(NC(=O)Nc2cc(Cl)ccc2C)c(Cl)c1
inactive: [1] 0.7% | [2] 36% | [3] 29.8% | [4] -3.35% | [5] 30.4% | [6] 29.9%

COc1ccc2ccccc2c1C1/C(=N/O)CCc2ccccc21 (configuration not stated)
inactive: [1] 30.4% | [2] 15.2% | [3] 12.2% | [4] -37.3% | [5] 10.6% | [6] 14.7%

O=C1CC(NC(=O)c2ccccc2)C(=O)O1 (configuration not stated)
inactive: [1] -5.75% | [2] 3.4% | [3] 18.8% | [4] -31.1% | [5] 4.3% | [6] -21.4%

Nc1ccc(SCCC(=O)O)cc1
inactive: [1] 18.9% | [2] 0.7% | [3] -0.25% | [4] 2.1% | [5] 5.95% | [6] -13.3%

O=C(C[n+]1cccc(Cl)c1)c1cccc([N+](=O)[O-])c1
inactive: [1] -25.7% | [2] -7.2% | [3] -9.25% | [4] -3.8% | [5] 4.55% | [6] -5%

c1cnc(NC(Nc2cnccn2)C2CCCCC2)cn1
inactive: [1] -2.25% | [2] -1.55% | [3] -6.6% | [4] -20.9% | [5] 4.25% | [6] 1.35%

COc1cc(/C=C2\Cc3ccccc3C2=O)cc(OC)c1OC
inactive: [1] -13% | [2] -14.8% | [3] -15.8% | [4] 18.3% | [5] -14.1% | [6] -13.1%

CC(C)(C)SC(=S)SCC(=O)c1cc2cc(Br)ccc2o1
inactive: [1] -19.7% | [2] -25.6% | [3] -11.5% | [4] -3.25% | [5] -16.9% | [6] -8.5%

COC(=O)CC1(C(=O)OC)Oc2ccc(Br)cc2C(=O)N1c1ccc(Br)cc1Cl (configuration not stated)
inactive: [1] 26.9% | [2] -16.4% | [3] 24.6% | [4] 15.2% | [5] 19.4% | [6] 27.7%

CCc1nc2c(c(=O)[nH]1)C(c1ccc(Cl)cc1)C(C)(C)O2 (configuration not stated)
inactive: [1] -1.2% | [2] -22.6% | [3] -17.4% | [4] 4.45% | [5] 1.1% | [6] -7.4%

CC(C)CCN(CC(C)C)C(=O)c1ccc([N+](=O)[O-])cc1 (tested in a mixture with another compound)
inactive: [1] 16.1% | [2] 0.6% | [3] 8.75% | [4] -3.25% | [5] -5.6% | [6] 14.1%
